Measurements published in PubChem BioAssay (NCI).
Compounds without any hit were thinned out: in the full panel of roughly 83,000, 20% have a hit.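 Cell lines were cultured in 96-well plates, exposed to a single compound concentration, and assessed for percent growth 48 hours later.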 Calls of active or inactive are those of the source. The calls were made as follows: active = growth percent below 10; inactive = the rest.

Assays:
Experiment in all cases: NCI-60 one-dose screen, 48 h (100 = growth as untreated, 0 = no growth, -100 = all killed)
Details in all cases: 10 µM unless noted
[1] = tested on: SR leukemia
[2] = tested on: RPMI-8226 leukemia
[3] = tested on: OVCAR-8 ovarian
[4] = tested on: OVCAR-5 ovarian
[5] = tested on: OVCAR-4 ovarian
[6] = tested on: SK-OV-3 ovarian
[7] = tested on: IGROV1 ovarian
[8] = tested on: OVCAR-3 ovarian
[9] = tested on: HS 578T breast
[10] = tested on: NCI/ADR-RES ovarian
[11] = tested on: T-47D breast
[12] = tested on: BT-549 breast
[13] = tested on: MDA-MB-435 melanoma
[14] = tested on: SW-620 colon
[15] = tested on: MCF7 breast
[16] = tested on: HCT-116 colon
[17] = tested on: HCC-2998 colon
[18] = tested on: KM12 colon

Measured: growth

O=C1/C(=C/c2ccc(Cl)cc2)CN(C(=O)C(Cl)Cl)C/C1=C\c1ccc(Cl)cc1
active: [1] -8.06% | [2] -28.6% | [3] -3.39% | [4] -61.8% | [5] 1.03% | [6] -7.85% | [7] -76.3% | [8] -97.9% | [9] -8.2% | [10] -2.96% | [11] -58.3% | [12] -82.6% | [13] -95.3% | [14] -78.9% | [15] -70.8% | [16] -86.6% | [17] -91.8% | [18] -81.9%

Nc1cc(Br)cc2c1[nH]c(=O)c1ccccc12
inactive: [1] 90.7% | [2] 96.1% | [3] 86.2% | [4] 92.3% | [5] 84.2% | [6] 105% | [7] 114% | [8] 94.4% | [9] 91.6% | [10] 91.7% | [11] 79.6% | [12] 86.9% | [13] 113% | [14] 94.7% | [15] 53.2% | [16] 96.8% | [17] 104% | [18] 104%

O=C(C1=Cc2cc3ccccc3n2Cc2cnnn21)c1ccc(F)cc1
inactive: [1] 87.6% | [2] 92.4% | [3] 99.4% | [4] 115% | [5] 95% | [6] 94.6% | [7] 90% | [8] 104% | [9] 90.8% | [10] 101% | [11] 95% | [12] 94.9% | [13] 97.5% | [14] 108% | [15] 94% | [16] 97.9% | [17] 110% | [18] 90.8%

COC(=O)/C=C1/SC(=NCc2ccccc2)N(CCc2c[nH]c3ccccc23)C1=O
inactive: [1] 29.8% | [2] 52.4% | [3] 67.6% | [4] 110% | [5] 78.1% | [6] 111% | [7] 92.1% | [8] 79.1% | [9] 79.7% | [10] 80.6% | [11] 53.5% | [12] 66.9% | [13] 72.3% | [14] 72% | [15] 48.4% | [16] 53.6% | [17] 99.8% | [18] 70.4%

O=C(N/N=C/c1ccc(Cl)cc1)c1ccc(NC(=O)c2ccccn2)cc1
inactive: [1] 43.3% | [2] 62.1% | [3] 46.1% | [4] 67.6% | [6] 53.9% | [7] 30.9% | [9] 53.9% | [10] 53.2% | [11] 52.1% | [12] 62.7% | [13] 63.8% | [14] 71.5% | [15] 52.3% | [17] 72.3% | [18] 73.2%
active: [5] -77.6% | [8] 0.827% | [16] 5.15%

C=CN(C(=O)N1CCN(c2cc3c(cc2F)c(=O)c(C(=O)O)cn3C2CC2)CC1)c1nc(-c2ccc(Cl)cc2)cs1
inactive: [1] 33.2% | [2] 15.9% | [3] 67.3% | [4] 85.7% | [5] 78.4% | [6] 74.7% | [7] 21.4% | [8] 53.9% | [9] 54.3% | [10] 90.6% | [11] 76.2% | [12] 63.1% | [13] 74.8% | [14] 93.9% | [15] 51.3% | [16] 24.1% | [17] 95.9% | [18] 61.8%

CCCn1c(=S)sc2c(NNC(C)=O)nc(C)nc21
inactive: [1] 158% | [2] 93.1% | [3] 102% | [4] 98% | [5] 101% | [6] 99.9% | [7] 37.1% | [8] 118% | [9] 97.7% | [10] 101% | [11] 78.9% | [12] 110% | [13] 115% | [14] 101% | [15] 95.9% | [16] 95.3% | [17] 94.8% | [18] 97%

Cn1cc(-c2nc3c(F)cc4[nH]ncc4c3c3c2CCCC3)c(C(F)(F)F)n1
inactive: [3] 39.4% | [4] 65% | [5] 73.8% | [6] 14.1% | [7] 24% | [8] 55.2% | [9] 18% | [10] 60.2% | [11] 39.9% | [13] 14% | [14] 18.6% | [15] 24.6% | [16] 15.1% | [17] 65.3% | [18] 24.2%
active: [1] -30.9% | [2] -5.82% | [12] 4.21%

O=C(NCc1ccc(Cn2c(=O)sn(-c3ccccc3)c2=O)cc1)OCc1ccc2cccc(O)c2n1
inactive: [6] 75.8%
active: [1] -11.3% | [2] -22.5% | [3] -0.135% | [4] -61.2% | [5] -33.6% | [7] -76.5% | [8] -87.1% | [9] -1.39% | [10] -28.1% | [11] -41.7% | [12] -85% | [13] -89.9% | [14] -62.2% | [15] -43.2% | [16] -87% | [17] -71.6% | [18] -15.1%

Cn1cc(-c2csc(-c3cn(C)c4ccccc34)n2)c2cnccc21
inactive: [3] 27.4% | [4] 77.4% | [5] 68.1% | [6] 105% | [7] 68.5% | [8] 43.9% | [9] 97.5% | [10] 41.8% | [11] 67.4% | [12] 87.8% | [15] 10.5% | [18] 26.6%
active: [1] -0.518% | [2] -18.6% | [13] -79.4% | [14] -47.6% | [16] -74.6% | [17] -63.4%

COc1nc(/C=C\Nc2ccc3c(c2)OCCOCCOCCOCCO3)nc(OC)n1
inactive: [1] 119% | [2] 94.3% | [3] 108% | [4] 98.3% | [5] 95.5% | [6] 106% | [7] 97.2% | [8] 99.2% | [9] 89.9% | [10] 93.7% | [11] 87.5% | [12] 92.9% | [13] 94.8% | [14] 94% | [15] 93% | [16] 95.2% | [17] 98.2% | [18] 101%

CN(C)CCn1c(=O)c2ccccc2n2nc3ccccc3c12
inactive: [1] 46.8% | [2] 101% | [3] 79.2% | [4] 105% | [5] 83.9% | [6] 94.5% | [7] 74.9% | [8] 99.2% | [9] 97.8% | [10] 76.7% | [11] 99.8% | [12] 103% | [13] 100% | [14] 64.2% | [15] 72.6% | [16] 71.1% | [17] 99.8% | [18] 95%

COC12C=C/C(=C(/C(=O)OCc3cncnc3)C(=O)CCCCCCCCC3(OC)C=C/C(=C(/C(=O)OCc4cncnc4)C(=O)CCCCCCCC1)O3)O2
active: [1] -36% | [2] -20.1% | [3] 9.06% | [4] -25.6% | [5] -4.86% | [7] -59.5% | [8] -57.8% | [10] 8.14% | [12] -10.2% | [13] -49.8% | [14] 4.94% | [15] 3.84% | [16] -63.8% | [17] -77.5% | [18] -89.2%
inactive: [6] 36.9% | [9] 26.5% | [11] 10.2%

C/C(Cc1ccc(Cl)cc1)=C(\c1ccc(OCCN2CCCCCC2)cc1)c1ccc(OC(=O)c2ccccc2)cc1
active: [1] -14.3% | [2] -24.6% | [15] 9.46% | [16] -64.8%
inactive: [3] 34.5% | [4] 68.7% | [5] 36.6% | [6] 86.9% | [7] 24.4% | [8] 59.1% | [9] 56% | [10] 47% | [11] 46.3% | [12] 56.2% | [13] 47.6% | [14] 37.3% | [17] 23.8% | [18] 32%

Cc1ccc(S(=O)(=O)OCC#CCOS(=O)(=O)c2ccc(C)cc2)cc1
active: [7] -40.2% | [11] -22.9%
inactive: [1] 10.8% | [2] 20.2% | [3] 34.6% | [4] 112% | [5] 73.4% | [6] 98.3% | [8] 12.4% | [9] 62.4% | [10] 31% | [12] 54.9% | [13] 49.3% | [14] 51.2% | [15] 31% | [16] 24.7% | [17] 81.6% | [18] 60.9%

COc1cc2ncnc(Nc3ccc(S(=O)(=O)Nc4nccs4)cc3)c2cc1OCCCN1CCCC1
inactive: [1] 99.1% | [2] 107% | [3] 99.7% | [4] 109% | [5] 110% | [6] 98.6% | [7] 110% | [8] 109% | [9] 110% | [10] 108% | [11] 105% | [12] 105% | [13] 99.7% | [14] 103% | [15] 99.6% | [16] 97.3% | [17] 112% | [18] 121%
